Screens as filed in PubChem.
In the library only some 0.54% were active in any assay of this set; here they are far more common.
pAkt inh – blocks phosphorylation of Akt | activity change, % for hits at 50 µM | 360,000 compounds, 0.32% hits | AID 651550 | Neuro2A IGF-stimulated pAkt S473 HTRF, 20 min; active compounds read low; in the data active = activity change below about -80%; inconclusive = mostly about -51% to -80%; also: % is scaled to controls: 0 for no effect and ±100 for the full control effect
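Neuro2A cells (4,500/well, DMEM with 0.5% FBS) were treated with compound at a single 50 µM final concentration, stimulated with 6 nM IGF for 20 min at 37 °C, and lysed. Phospho-Akt Ser473 was read by HTRF as 665/615 ratio ×10^4.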
Menin-MLL TR inh – inhibitors of human menin-MLL interaction, mutant MLL peptide; O00255; Menin + Texas Red MLL mutant peptide, fluorescence polarization; Potency, µM (highest dose often 61.6 µM), inactives show at the top dose FP activity change, negative = inhibition, most hits filed as inhibitors; 270,000 compounds, 0.23% hits; AID 1768; active = well fitted inhibition curve with a large enough effect in the polarisation, with a control signal flat, not every such curve was filed as active; inconclusive = small, poorly fitted or top-dose-only effect, or effect the other way, or a change in a side signal; inactive = no such curve, though single readings can be large or run the other way; the % refers to the polarisation; also: potency is read from the fitted curve at half-maximal effect; % of control where 0% means no effect
LDHA block – blocks human lactate dehydrogenase A; P00338; purified LDHA, NADH/diaphorase-resazurin fluorescence; active compounds read low; activity change, % (values are at about 110 or 230 µM); 480,000 compounds, 0.15% hits; AID 1347041; in the data active = activity change below about -30%; inconclusive = mostly about -25% to -30%;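 also: plate controls were DMSO wells for no effect and wells without enzyme for full effect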
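Enzyme activity of human lactate dehydrogenase 5 (2 nM; 0.06 mM NADH, 0.2 mM pyruvate, 5 min, RT) is measured via a resazurin/diaphorase fluorescence readout of residual NADH.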
Menin-MLL FL inh – menin-MLL binding inhibition, fluorescein peptide | Fluorescence polarization, fluorescein-MLL peptide displacement from menin | FP activity change, % at 61.4 µM | 290,000 tested, under 10 active; active = well fitted curve in the direction sought with a large enough effect in the polarisation, not every such curve was filed as active; inconclusive = small, poorly fitted or top-dose-only effect, or effect the other way, or a change in a side signal; inactive = no such curve, though single readings can be large or run the other way; the % refers to the polarisation; also: % of control where 0% means no effect
mIDH1 inhibitor – blocks human mutant IDH1 R132H enzyme; O75874; IDH1-R132H enzyme, NADPH consumption, diaphorase/resazurin fluorescence; Potency, µM (top dose mostly 76.6 µM), for the others: top-dose activity change, negative = inhibition, actives largely listed as inhibitors; 390,000 compounds, 0.093% hits; active = well fitted inhibition curve with a large enough effect; inconclusive = small, poorly fitted or top-dose-only effect; inactive = no such curve, though single readings can be large or run the other way; also: potency is read from the fitted curve at half-maximal effect; % is scaled to controls: 0 for no effect and ±100 for the full control effect; nearly all actives have a fitted effect of over 65% in size
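IDH1-R132H (0.5 ug/mL) preincubated 30 min with compound, then NADPH (0.016 mM) and alpha-KG (2 mM) added; 80 min at RT, pH 7.5. Remaining NADPH coupled via diaphorase/resazurin to fluorescence (540/590 nm); concentration-response curves normalized to no-enzyme control.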
CXXC DNA block – blocks binding of human MLL CXXC domain to DNA. Q03164. MLL-CXXC / FITC-HOXA9 DNA fluorescence polarization. Potency, µM (top dose mostly 115 µM), inactives show at the top dose activity change, negative = inhibition, actives largely listed as inhibitors. 290,000 compounds, 0.037% hits; active = well fitted inhibition curve with a large enough effect in the polarisation, with a control signal flat, not every such curve was filed as active; inconclusive = small, poorly fitted or top-dose-only effect, or effect the other way, or a change in a side signal; inactive = no such curve, though single readings can be large or run the other way; the % refers to the polarisation; also: potency is read from the fitted curve at half-maximal effect
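Steps: dispense CXXC domain solution (7 uM) → pin compounds or unlabeled HOX-A9 DNA control → 5 min ambient → add FLSN-HOX-A9 solution (50 nM) → spin → 30 min ambient → fluorescence polarization. Tris pH 7.5/NaCl/DTT/BSA buffer.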
* hit, by the source's call; i = inactive; ? = inconclusive; / = no result shown; ! = not active in a repeat.

SMILES	pAkt inh	Menin-MLL TR inh	LDHA block	Menin-MLL FL inh	mIDH1 inhibitor	CXXC DNA block
O=S(=O)(c1ccc(N=C2NN=C(c3cc(F)ccc3F)CS2)cc1)N1CCOCC1	i	17.6%	-0.4	0.6	26.1µM*	5.8%
O=C(CCc1ccccc1)Nc1cnc2ccccc2c1	/	/	1.5	/	/	/
CCCCNS(=O)(=O)c1ccc(OC)c(Cl)c1Cl	/	-15.0%	0.0	0.4	3.6%	-1.3%
CCOC(=O)N1CCC(N2CCN(S(=O)(=O)CC)CC2)CC1	i	8.3%	-33.6*	-0.7	-7.7%	-10.3%
CC1(C(=O)O)CC(C)(C(=O)O)CC(C)(C(=O)O)C1 (configuration not stated)	-119.1%*	18.4%	-5.2	-2.4	2.9%	-2.7%
O=C(Cc1ccc(Cl)cc1)Nc1ccc(NC(=O)c2ccccc2)cc1	i	10µM*	-7.7	-0.8	3.9%	4.2%
Cc1ccc(Cc2cc(C)ncc2C)c(C)c1	/	/	9.6	/	/	/
COc1cccc(-c2n[nH]c(=O)c3c2C(c2ccc(C(C)(C)C)cc2)n2nnnc2N3)c1 (configuration not stated)	/	/	2.4	/	/	/
COCCCNCCCOc1ccc(C(C)(C)c2ccccc2)cc1	i	-19.3%	-21.4	2.7	3.0%	-11.0%
O=C(CCc1c[nH]c2ccccc12)NCc1ccncc1	i	-7.8%	-32.3*!	-1.9	2.5%	-6.0%
CC1CCCN(Cc2cnc(Cl)s2)C1 (configuration not stated)	-108.1%*	1.2%	-2.7	1.1	-1.2%	-3.5%
CCC(C)NC(=O)c1cc(Sc2cccc(Cl)c2)nc2ccccc12 (configuration not stated)	/	/	0.5	/	9.5%	/
COCCNCCCOc1ccc(C(C)(C)c2ccccc2)cc1	i	?	-33.0*	-2.2	3.7%	-10.6%
Cc1ccc2oc(=O)cc(CN3CCC4(CC3)OCCO4)c2c1	/	/	-16.5	/	/	/
Cc1ncc(-c2ccc(S(=O)(=O)Nc3ccc(C)c(F)c3)cc2)o1	/	/	-31.2*	/	/	/
Cn1c(N)c(-c2csc(NC3CC3)n2)c(=O)n(C)c1=O	/	/	5.0	/	/	/
CN1CCN(S(=O)(=O)c2ccc(NC(=O)c3cccs3)cc2)CC1	-102.2%*	20.9%	-7.6	-0.7	-0.5%	-5.9%
Clc1ccc(CSc2nnc([C@@H]3CCCN3)o2)cc1Cl	-106.2%*	1.8%	-4.2	5.7	8.2%	5.7%
CC(C)c1nc2sc3c(NCc4ccccc4)ncnc3c2c2c1COC(C)(C)C2	?	5.7%	-0.7	4.1	2.0%	-1.2%
CC(C)CC(NC(N)=O)C(=O)NCc1cccc(C(F)(F)F)c1 (configuration not stated)	/	/	3.8	/	/	/
O=C(CCNC(=O)Cn1cnc2ccccc2c1=O)NCC1COc2ccccc2O1 (configuration not stated)	-107.0%*	0.6%	-5.3	0.0	10.6%	1.9%
CC(C[N+](C)(C)C)OC(=O)C1(c2ccccc2)CCCC1 (configuration not stated)	i	/	-30.5*	-1.4	-1.8%	10.7%
Cc1ccccc1NC(=O)N1C2CCCC1CC(NC(=O)C1CC1)C2 (configuration not stated)	i	-0.3%	-6.0	1.8	-5.0%	3.5%
CCOc1ccc(N2CC(C(=O)Nc3ncn[nH]3)CC2=O)cc1 (configuration not stated)	/	/	11.1	/	/	/
COc1ccc2c(C)c(CC(=O)NC3CCCCCC3)c(=O)oc2c1OC	/	/	-9.3	/	/	/
SMILES	pAkt inh	Menin-MLL TR inh	LDHA block	Menin-MLL FL inh	mIDH1 inhibitor	CXXC DNA block
CCOC(=O)C1=C(N)Oc2c(oc(CO)cc2=O)C1c1ccc(Cl)cc1 (configuration not stated)	i	/	7.1	4.8	4.2%	31.4%
CC(=O)c1c(NC(=O)C(C)C)nc(C)nc1-c1ccccc1	i	-5.3%	8.3	0.7	-2.6%	1.5%
CCn1c(O)c(/C=C2\C=Nc3ccccc32)sc1=Nc1ccccc1	-89.0%*	?	-7.1	?	-4.1%	29.1%
C#CCOc1ccc(C(=O)Nc2cccc3ccccc23)cc1	/	/	14.1	/	/	/
CCCCn1c(C(C)NC(=O)c2cccs2)nc2ccccc21 (configuration not stated)	-102.8%*	-19.3%	-0.8	4.7	7.8%	-5.7%
Cc1cccc2c1NC(C)CC2C (configuration not stated)	i	25.1µM*	-1.0	-3.4	8.6%	-1.1%
CCn1c(C(C)NC(=O)c2cccs2)nc2ccccc21 (configuration not stated)	i	9.8%	-12.5	1.1	-3.8%	1.4%
CCN(CC)S(=O)(=O)c1ccc(-c2nnc(SCC(=O)Nc3nnc(C)s3)n2CC)cc1	-111.5%*	-0.3%	1.5	0.8	8.7%	5.7%
Cc1cc(N)ccc1N1CCCC1	i	28.2µM*	31.8	2.3	19.8%	?
CCN1CCN(CC(=O)N/N=C/c2cc(Br)cs2)CC1	i	-0.8%	-30.2*	-4.6	4.9%	-0.1%
CCOCc1nnc(NC(=O)c2ccco2)s1	-122.8%*	-14.9%	-3.8	1.3	0.9%	-4.4%
Cc1nccn1CC(=O)N/N=C/c1cc(Br)cs1	i	/	-12.4	0.2	0.3%	-8.7%
O=C(Nc1ccccc1F)c1ccc2nc(N3C(=O)CCC3=O)sc2c1	-120.4%*	9.6%	-3.5	-2.6	1.7%	-3.9%
CCOc1ccc(-c2cc(=O)c3cc(NC(=O)c4ccccc4OC)ccc3o2)cc1	/	/	0.5	/	/	/
C(C#CCCCCCCCCC[n+]1ccccc1)#CCCCCCCCCC[n+]1ccccc1	i	31.6µM*	-6.9	-7.2	0.0%	15.2%
COc1ccc(NC(=O)/C(C#N)=C/c2ccc(OCc3ccccc3F)cc2)cc1	i	17.8µM*	-5.2	9.6	20.5%	5.7%
COc1ccc(N2C(=O)CC(N3CCOCC3)C2=O)cc1 (configuration not stated)	-110.3%*	12.3%	-5.0	7.0	2.9%	0.8%
N=c1nc(-c2ccccc2)n(-c2ccccc2)s1	/	/	-71.3*	/	/	/
O=C(Nc1nc(-c2ccc(S(=O)(=O)N3CCCCCC3)cc2)cs1)c1cccs1	i	22.4µM*	-7.1	4.1	-4.8%	25.2%
